Compound activity (PubChem BioAssay)
Vaccinia Venus: qHTS for Stage-Specific Inhibitors of Vaccinia Orthopoxvirus: Venus Reporter Primary qHTS; Vaccinia virus Venus reporter expression, fluorescence; Potency, µM (top dose mostly 36.5 µM), for the others: top-dose activity change, negative = inhibition, most hits filed as inhibitors; 330,000 tested, 0.46% active; calls by dose curve; tested in A549 cells; further: potency means the concentration at half of the fitted maximal effect; nearly all actives have a fitted effect of over 30% in size
HCMV inh: qHTS Assay for inhibitors of the human cytomegalovirus (HCMV) | 410,000 tested, 4.5% active | activity change, negative = inhibition, % at 57.5 µM | HFF cells, HCMV-luciferase reporter, 72 h; active compounds read low; in the data active means activity change below about -60%; inconclusive means no clear call, values can overlap the other calls; inactive means above about -39%
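Two-dose cell screen: HFF monolayers treated with compounds and infected with luciferase-expressing HCMV at 1 PFU/cell, 72 h at 37C, then lysed for luciferase measurement.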
VACV mCherry inh: qHTS for Stage-Specific Inhibitors of Vaccinia Orthopoxvirus: mCherry Reporter Primary qHTS | Vaccinia virus mCherry reporter infection, fluorescence | Potency, µM (series often up to 36.5 µM), inactives show at the top dose activity change, negative = inhibition, hits mostly inhibitors | 310,000 tested, 0.63% active; calls by dose curve; tested in A549 cells; further: potency means the concentration at half of the fitted maximal effect; nearly all actives have a fitted effect of over 35% in size
Sm TGR inh: qHTS Assay for the Inhibitors of Schistosoma Mansoni Peroxiredoxins. Potency, µM (titrated, usually from 114 µM), for inactives: at the top dose activity change, negative = inhibition, most hits filed as inhibitors. purified TGR, DTNB reduction, TNB absorbance 405 nm. Schistosoma mansoni thioredoxin glutathione reductase (TGR), Q962Y6. 360,000 tested, 3% active; further: potency means the concentration at half of the fitted maximal effect; nearly all actives have a fitted effect of over 60% in size
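Kinetic colorimetric format: TGR-catalysed, NADPH-driven DTNB reduction monitored via TNB absorbance. Enzyme dispensed at 20 nM; compound exposure 15 min at room temperature before reaction start.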
HCV inh: qHTS Assay for Inhibitors of Hepatitis C Virus (HCV). Huh7.5.1 HCVcc-Cre infection, luciferase reporter, 44 h. Potency, µM (doses to about 41.8 µM), for the others: top-dose activity change, negative = inhibition, usual class: inhibitors. 340,000 tested, 3.4% active. AID 651820, 2012; further: potency means the concentration at half of the fitted maximal effect
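Luciferase read-out (15 sec integration) after a 15 min room-temperature substrate step quantifies HCVcc-Cre infection. Cells, 1,000 per well, had compound added 4 h post-plating, then virus at ~0.5 moi, and were cultured 44 h.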
FMDV inh: High Throughput Screening for Foot and Mouth Disease Virus Antivirals; FMDV antiviral cell-based qHTS; Potency, µM (highest dose often 57.9 µM), without a hit: at the top dose activity change, negative = inhibition, most hits filed as inhibitors; 410,000 tested, 1.2% active; calls by dose curve; tested in HEK293T cells; further: read-out not given here; potency means the concentration at half of the fitted maximal effect; nearly all actives have a fitted effect of over 45% in size
* hit, by the source's call; i = inactive; ? = inconclusive; . = no result given; [ ] = remark or other dose. The list is not random: actives were taken first. Their share in the collection is about 9.3%. Unless noted, the call rests on the fitted dose curve; in most records, active means well fitted curve in the direction sought with a large enough effect; inconclusive means small, poorly fitted or top-dose-only effect, or another doubt; inactive means no such curve, though single readings can be large; an effect the other way counts as inactive or inconclusive. On the % scale 0 is the no-effect control and ±100 the full control effect.

SMILES	Vaccinia Venus	HCMV inh	VACV mCherry inh	Sm TGR inh	HCV inh	FMDV inh
COc1ccc(-[n+]2c(-c3ccccc3)cc(-c3ccc(C)cc3)cc2-c2ccccc2)cc1	?	-94*	?	0%	?	?
Cc1cc(C)c(C(=O)CC(=O)c2ccccc2Cl)c(O)c1	-24%	-70*	i	9%	-9%	57%
C[C@@H]1CN([C@H](C)CO)C(=O)c2cc(NC(=O)Nc3ccc(C(F)(F)F)cc3)ccc2O[C@H]1CN(C)Cc1ccc(Cl)c(Cl)c1	10µM*	-97*	?	.	9%	-18%
COc1cc(C=C2C(=O)c3ccccc3C2=O)ccc1O	.	-8	.	-5%	?	18%
COc1ccccc1CC(=O)Nc1ccc(S(=O)(=O)N2CCN(C)CC2)cc1	-11%	22	i	-15%	.	-9%
Cc1cc(C)c2c(N)c3cccc(C)c3nc2n1	10µM*	-99*	10µM*	-8%	13µM*	-12%
CN1C(=O)Cc2cc(S(=O)(=O)N3CCN(c4cccc(Cl)c4)CC3)ccc21	.	-19	.	-4%	-22%	-11%
Cc1cccc(N2CCN(c3cc(C)nc4c(-c5ccc(Cl)cc5)c(C)nn34)CC2C)c1 (stereo unspecified)	-2%	-21	4%	4%	.	-3%
CCn1c(=O)n(CC)c2cc(N3CCCC3)c(NC(=O)c3ccc(C)c([N+](=O)[O-])c3)cc21	-8%	-17	?	-2%	7.9µM*	0%
CN(c1ccc(C(=O)N2CCOCC2)cc1)S(C)(=O)=O	-4%	?	-9%	23%	14%	.
COc1cc2[nH]c(=O)n(Cc3ccc(C(=O)N4CCN(c5ccc(Cl)cc5)CC4)cc3)c(=O)c2cc1OC	?	-9	?	-2%	.	25µM*
CC1(c2ccccc2)CC(C)(C)N(C(=O)c2cccc(Cl)c2)c2ccccc21 (stereo unspecified)	-7%	-72*	-9%	0%	.	3%
Cc1cc(C(=O)N/N=C/c2ccco2)n[nH]1	1%	7	-1%	14%	1%	0%
O=C(Nc1nc2c(F)cccc2s1)c1ccc(S(=O)(=O)N2CCCc3ccccc32)cc1	-1%	-3	-3%	-2%	.	?
CCOC(=O)c1[nH]c(C)c(C(=O)Nc2cc(Cl)ccc2C)c1C	.	-23	.	2%	1.3µM*	7%
CNc1nc(N)c([N+](=O)[O-])c(N2CCCCCC2)n1	.	-13	.	3%	-15%	-8%
CCCCCn1c(=O)[nH]c2c(c1=O)CCC2	?	-30	-4%	-12%	15%	34%
O=C(/C=C/c1ccco1)Nc1scc(-c2ccccc2)c1C(=O)O	-11%	15	7%	8.9µM*	18%	?
Cc1cc(N(C)NC(=S)Nc2ccccc2)nc(C)n1	-7%	-91*	i	-2%	9%	-6%
Cc1noc(C)c1COC(=O)c1cc2c3ccccc3n(C)c2s1	-7%	17	i	?	11µM*	-18%
C/C(=N\Nc1nc(C)c(C)s1)c1ccc([N+](=O)[O-])cc1	?	54	?	22µM*	?	28µM*
Cc1cccc(C(=O)Nc2ccc(C(=O)c3ccccc3)cc2)c1	-17%	?	i	.	?	-26%
CCOC(=O)c1c(C)[nH]c(C)c1S(=O)(=O)N1CCCC(C(=O)Nc2ccc(C)cn2)C1 (stereo unspecified)	-13%	0	i	5%	.	2%
CCn1c(N2CCN(CC(=O)c3c(C)n(C)c4ccccc34)CC2)nc2c1c(=O)[nH]c(=O)n2C	?	-8	.	-3%	-22%	?
COc1ccc(S(=O)(=O)n2nc(OC(=O)c3ccncc3)cc2N)cc1	-18%	-22	i	5µM*	43%	-4%
SMILES	Vaccinia Venus	HCMV inh	VACV mCherry inh	Sm TGR inh	HCV inh	FMDV inh
CCN(CC)c1ccc(/C=C/c2cc(Cl)nc3ccccc23)cc1	3%	.	-7%	.	.	.
CCOC(=O)N1CCC(N(CCN(C)C)C(=S)Nc2ccc(F)c(Cl)c2)CC1	.	?	.	?	-6%	-23%
Cc1ccc(NC(=S)NC(NC(=O)c2ccccc2)C(Cl)(Cl)Cl)c(C)c1 (stereo unspecified)	?	-68*	?	0%	?	?
CC(C)CNc1ncnc2c1ncn2[C@H]1CN(Cc2ccc(-c3ccccc3)cc2)C[C@@H](CO)O1	?	-73*	?	.	.	?
COc1ccc(CCNc2nc(-c3ccc(NC(C)=O)cc3)cs2)cc1OC	-18%	-12	-6%	6%	?	25µM*
Cn1c(NCc2ccco2)nc2c1c(=O)n(Cc1ccc(Cl)cc1Cl)c(=O)n2C	-9%	.	?	-18%	-27%	.
CC1CCN(S(=O)(=O)c2ccc3nc(Nc4ccc(C#N)cc4)ccc3c2)CC1	-20%	?	?	1%	.	?
O=C(CSc1ncnc2sc3c(c12)CCCCC3)NCc1ccco1	-22%	-9	-29%	32µM*	11µM*	5%
Cc1sc2nc(-c3ccncc3)[nH]c(=O)c2c1-c1ccccc1	.	.	.	-17%	4%	.
c1ccc(-n2nnnc2NCCc2c[nH]c3ccccc23)cc1	.	1	.	?	-21%	54%
CCC(C)NC(=S)Nc1ccccc1OC (stereo unspecified)	-12%	-20	-10%	2%	2%	-29%
NC(=O)c1cc(N2C(=O)C=CC2=O)ccc1Cl	1%	.	-5%	0.4µM*	.	12%
O=C1N/C(=N\N=C\c2cccnc2)SC1Cc1ccc(SC(F)F)cc1 (stereo unspecified)	.	-85*	.	-8%	?	0%
Cc1cccc2sc(N(CCCN3CCOCC3)C(=O)CS(=O)(=O)c3ccc(F)cc3)nc12	-14%	-2	-25%	2%	1%	0%
Cc1c(Cl)c([N+](=O)[O-])nn1Cc1ccc(C(=O)N/N=C\c2cccc(Br)c2)o1	28µM*	52	.	35%	?	-16%
NNC(=O)CCCNc1ncc(C(F)(F)F)cc1Cl	16%	-35	-13%	36%	6%	-8%
